Data from PubChem BioAssay (Tox21).
Values joined by “and” are separate entries in the source; they are usually repeats but may differ in a detail not shown here. Equal values may be shown once. Inconclusive results are not listed. Active and inactive are the calls of the source. Unless noted, the call rests on the fitted dose curve.

Key:
[1] = molecular target: Gonadotropin-releasing hormone receptor (Homo sapiens) (UniProt P30968); assay: Human gonadotropin-releasing hormone receptor (GnRHR) small molecule agonists, calcium flux assay in GnRHR-HEK293 cells (AID 1920063); further: nearly all actives have a fitted effect of over 35% in size; further: potency means the concentration at half of the fitted maximal effect
How it was run: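 HEK293 cells stably expressing human GnRHR were dye-loaded for 1 h at 37 C. Compound was added in agonist mode and fluorescence (Ex/Em 480/540) recorded kinetically for 3 min. Fifteen concentrations, triplicates.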

[2] = molecular target: KiSS-1 receptor (Homo sapiens) (UniProt Q969F8); assay: Human kisspeptin (KISS1R) small molecule agonists, calcium flux assay in KISS1R-HEK293 cells (AID 1920064; active means well fitted curve in the direction sought with a large enough effect in the repeat runs; an effect the other way counts as inactive or inconclusive; further: potency means the concentration at half of the fitted maximal effect)
How it was run: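 HEK293 cells stably expressing human KISS1R were loaded with calcium dye for 1 h at 37 C, then given compound; fluorescence (Ex/Em 480/540) was read kinetically for 3 min. Fifteen concentrations, triplicate.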

[3] = G protein-coupled receptor (GPCR) small molecule agonists, calcium flux assay: HEK293 wild type cell line counter screen (AID 1920065); further: potency means the concentration at half of the fitted maximal effect
How it was run: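 Wild-type HEK293 cells plated 18 h, loaded with calcium dye 1 h at 37 C, then compounds added in agonist mode (ATP as positive control). Kinetic fluorescence Ex/Em 480/540 recorded 3 min at 1 sec intervals; 15 concentrations, triplicate.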

[4] = p53 small molecule agonists, cell-based qHTS assay with human liver microsomes (AID 1963577);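 further: p53 response element beta-lactamase reporter cells with liver microsomes plus NADPH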
How it was run: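 16 h, 37 C exposure of p53RE-bla cells to compounds with human liver microsomes and NADPH (0.5 mg/mL final each); detection via LiveBLAzer mixture, 2 h dark at room temperature.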

[5] = p53 small molecule agonists, cell-based qHTS assay with rat liver microsomes (AID 1963578)
How it was run: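 With rat liver microsomes and NADPH present (0.5 mg/mL final each), p53RE-bla cells are treated with compound for 16 h at 37 C. LiveBLAzer detection mixture is then applied for 2 h at room temperature in the dark.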

[6] = p53 small molecule agonists, cell-based qHTS assay with human liver microsomes: qHTS cell viability counter screen (AID 1963579); further: nearly all actives have a fitted effect of over 45% in size
How it was run: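 In this multiplexed counter screen, the reporter plates were subsequently treated with CellTiter-Glo so that cell viability, reflected by luminescence, could be recorded for p53RE-bla cells dosed 16 h with compounds under microsomal activation (HLM and NADPH).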

[7] = p53 small molecule agonists, cell-based qHTS assay with rat liver microsomes: qHTS cell viability counter screen (AID 1963580); further: nearly all actives have a fitted effect of over 45% in size
How it was run: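 Intracellular ATP, by CellTiter-Glo luminescence, defines viability. HCT-116 p53RE-bla cells, 4,000 per well, were compound-treated in the presence of rat liver microsomes and NADPH for 16 h at 37 C.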

[8] = p53 small molecule agonists, cell-based qHTS assay: qHTS cell viability counter screen (AID 1963581); further: nearly all actives have a fitted effect of over 45% in size
How it was run: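 p53RE-bla HCT-116 cells, compounds added 5 h after plating and incubated 16 h at 37 C. Cytotoxicity measured in the same wells as intracellular ATP by CellTiter-Glo luminescence after 30 min at room temperature.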

[9] = p53 small molecule agonists, cell-based qHTS assay (AID 1963582; active means well fitted activation curve with a large enough effect in the signal ratio in the repeat runs, not every such curve was filed as active; the % refers to the signal ratio)
How it was run: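 p53RE-bla reporter cells, compounds added in DMSO after 5 h plating, incubated 16 h at 37 C. Beta-lactamase read via 2 h room-temperature LiveBLAzer B/G FRET substrate, fluorescence intensity.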

[10] = molecular target: 5-hydroxytryptamine receptor 2A (Homo sapiens) (UniProt P28223); assay: 5-hydroxytryptamine receptor 2A (HTR2A) small molecule agonists, cell-based qHTS assay (AID 1963587); further: nearly all actives have a fitted effect of over 30% in size
How it was run: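 Kinetic calcium-flux fluorescence (2 min, 1 sec intervals) after compound addition in agonist mode. HTR2A-CHO cells were cultured 18 h, then dye-loaded 1 h at 37 C.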

[11] = molecular target: Muscarinic acetylcholine receptor M1 (Homo sapiens) (UniProt P11229); assay: Cholinergic receptor muscarinic 1 (CHRM1) small molecule antagonists, cell-based qHTS assay (AID 1963588); further: nearly all actives have a fitted effect of over 40% in size; further: potency means the concentration at half of the fitted maximal effect
How it was run: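 CHRM1-CHO calcium-flux assay, antagonist mode. Cells were seeded 18 h, dye-loaded 1 h at 37 C and given compound for 5 min at RT, then acetylcholine was added at 50nM. FDSS fluorescence was read 3 min; 15 concentrations, three runs.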

[12] = molecular target: Muscarinic acetylcholine receptor M1 (Homo sapiens) (UniProt P11229); assay: Cholinergic receptor muscarinic 1 (CHRM1) small molecule agonists, cell-based qHTS assay (AID 1963589); further: nearly all actives have a fitted effect of over 35% in size; further: potency means the concentration at half of the fitted maximal effect
How it was run: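 CHO cells stably expressing human CHRM1 were loaded with calcium dye for 1 h at 37 C, then compound was added in agonist mode. Intracellular calcium fluorescence was followed kinetically at 1 s intervals. Fifteen concentrations were tested in three independent runs.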

[13] = cAMP Responsive Elements (CRE) small molecule agonists, cell-based qHTS assay (AID 1963590)
How it was run: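 CRE-bla HEK 293T cells, 2,000/well in DMEM with 10% dialyzed FBS and 25 mM HEPES, pre-incubated 18 h at 37 C, then exposed to compound 3 h at 37 C. Beta-lactamase reporter read with LiveBLAzer B/G FRET substrate after 2 h at room temperature.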

[14] = cAMP Responsive Elements (CRE) small molecule antagonists, cell-based qHTS assay (AID 1963591; active means well fitted inhibition curve with a large enough effect in the signal ratio in the repeat runs, not every such curve was filed as active; the % refers to the signal ratio)
How it was run: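 CRE-bla HEK293T cells plated 18 h, then given compound plus NKH477 at 0.25 uM final for 3 h at 37C. Beta-lactamase reporter read with LiveBLAzer B/G FRET substrate after 2 h at room temperature.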

[15] = molecular target: Beta-2 adrenergic receptor (Homo sapiens) (UniProt P07550); assay: Adrenergic beta2 receptor (ADRB2) small molecule antagonists, cell-based qHTS assay (AID 1963592); further: series mostly up to about 92 µM; nearly all actives have a fitted effect of over 50% in size
How it was run: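 Cells (CHO, stable ADRB2 overexpression) incubated 18-20hr at 37C; compounds added from DMSO; agonist mix (1nM isoproterenol, 100uM IBMX, 25uM Ro-20-1724) added; 0.5hr RT; d2-cAMP and anti-cAMP-cryptate added; 1hr RT; 665/615 nm read.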

[16] = molecular target: Beta-2 adrenergic receptor (Homo sapiens) (UniProt P07550); assay: Adrenergic beta2 receptor (ADRB2) small molecule agonists, cell-based qHTS assay (AID 1963593);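 further: CHO cells stably overexpressing human ADRB2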
How it was run: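 CHO cells stably over-expressing ADRB2 were plated overnight at 37C, then dosed with compounds plus a stimulation mix containing 100uM IBMX and 25uM Ro-20-1724 for 0.5hr at room temperature. cAMP was measured by HTRF competition, 1hr.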

[17] = molecular target: D(2) dopamine receptor (Homo sapiens) (UniProt P14416); assay: Dopamine D2 receptor (DRD2) small molecule agonists, cell-based qHTS assay (AID 1963594); further: nearly all actives have a fitted effect of over 35% in size
How it was run: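 cAMP accumulation in DRD2-HEK293 cells measured by HTRF after 1 h detection; compounds added 10 min before NKH477 (200nM […]) forskolin-analogue stimulation, 30 min at room temperature, with Ro20-1724 present at 0.1 mM final.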

[18] = molecular target: D(2) dopamine receptor (Homo sapiens) (UniProt P14416); assay: Dopamine D2 receptor (DRD2) small molecule antagonists, cell-based qHTS assay (AID 1963595; active means well fitted inhibition curve with a large enough effect in the signal ratio in the repeat runs, with a control signal flat; the % refers to the signal ratio)
How it was run: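 Stable D2 receptor HEK293 line, 24 h after seeding. Compound preincubated 10 min, then quinpirole (12 nM) with forskolin analogue NKH477 (200 nM), 30 min, room temperature. Detection by time-resolved FRET of cAMP.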

[19] = molecular target: 5-hydroxytryptamine receptor 2A (Homo sapiens) (UniProt P28223); assay: 5-hydroxytryptamine receptor 2A (HTR2A) small molecule antagonists, cell-based qHTS assay (AID 1963586); further: nearly all actives have a fitted effect of over 45% in size; further: potency means the concentration at half of the fitted maximal effect
How it was run: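 Antagonist-mode intracellular calcium assay: DOI (4 nM) added after 5 min compound pre-incubation at room temperature to dye-loaded HTR2A-CHO cells. Fluorescence followed for 3 min, sampled every second.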

[20] = Nuclear factor erythroid 2-related factor 2/antioxidant responsive element (Nrf2/ARE) small molecule agonists: qHTS cell viability counter screen in human keratinocytes (AID 1919968; active means well fitted curve in the direction sought with a large enough effect in the repeat runs; an effect the other way counts as inactive or inconclusive; further: nearly all actives have a fitted effect of over 55% in size)
How it was run: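 KeratinoSens HaCaT cells, 1,500/well, preincubated 5 h, then exposed to compounds in DMSO for 23 h at 37 C/5% CO2. Viability read as CellTiter-Fluor fluorescence after 1 h, in the same wells as the ARE-luciferase read.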
On the % scale 0 is the no-effect control and ±100 the full control effect.

Sequence of 5-hydroxytryptamine receptor 2A (Homo sapiens) (P28223 whole entry, looked up): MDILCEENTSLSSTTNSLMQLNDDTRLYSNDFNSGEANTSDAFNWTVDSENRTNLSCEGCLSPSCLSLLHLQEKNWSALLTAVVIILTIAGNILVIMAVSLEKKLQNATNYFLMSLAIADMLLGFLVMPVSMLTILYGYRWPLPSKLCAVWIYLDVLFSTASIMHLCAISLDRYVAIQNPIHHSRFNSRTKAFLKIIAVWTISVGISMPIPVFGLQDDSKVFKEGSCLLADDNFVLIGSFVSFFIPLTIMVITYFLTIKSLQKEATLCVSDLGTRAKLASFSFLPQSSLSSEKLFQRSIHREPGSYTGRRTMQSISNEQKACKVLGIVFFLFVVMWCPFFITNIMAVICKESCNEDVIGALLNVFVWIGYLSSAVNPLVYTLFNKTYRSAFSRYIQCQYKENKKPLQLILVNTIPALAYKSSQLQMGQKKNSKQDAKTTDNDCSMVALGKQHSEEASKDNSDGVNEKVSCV
Sequence of Beta-2 adrenergic receptor (Homo sapiens) (P07550 whole entry, looked up): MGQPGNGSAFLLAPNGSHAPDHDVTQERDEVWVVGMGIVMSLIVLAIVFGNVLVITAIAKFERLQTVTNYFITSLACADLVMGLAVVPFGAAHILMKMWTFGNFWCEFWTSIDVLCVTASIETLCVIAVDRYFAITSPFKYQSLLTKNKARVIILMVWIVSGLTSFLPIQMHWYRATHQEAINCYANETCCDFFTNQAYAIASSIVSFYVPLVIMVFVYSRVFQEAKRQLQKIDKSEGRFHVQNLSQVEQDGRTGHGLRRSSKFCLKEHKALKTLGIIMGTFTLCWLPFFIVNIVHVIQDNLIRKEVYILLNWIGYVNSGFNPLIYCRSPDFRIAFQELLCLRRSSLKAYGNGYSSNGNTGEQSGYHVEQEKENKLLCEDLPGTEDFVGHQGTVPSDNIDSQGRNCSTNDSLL
Sequence of Muscarinic acetylcholine receptor M1 (Homo sapiens) (P11229 whole entry, looked up): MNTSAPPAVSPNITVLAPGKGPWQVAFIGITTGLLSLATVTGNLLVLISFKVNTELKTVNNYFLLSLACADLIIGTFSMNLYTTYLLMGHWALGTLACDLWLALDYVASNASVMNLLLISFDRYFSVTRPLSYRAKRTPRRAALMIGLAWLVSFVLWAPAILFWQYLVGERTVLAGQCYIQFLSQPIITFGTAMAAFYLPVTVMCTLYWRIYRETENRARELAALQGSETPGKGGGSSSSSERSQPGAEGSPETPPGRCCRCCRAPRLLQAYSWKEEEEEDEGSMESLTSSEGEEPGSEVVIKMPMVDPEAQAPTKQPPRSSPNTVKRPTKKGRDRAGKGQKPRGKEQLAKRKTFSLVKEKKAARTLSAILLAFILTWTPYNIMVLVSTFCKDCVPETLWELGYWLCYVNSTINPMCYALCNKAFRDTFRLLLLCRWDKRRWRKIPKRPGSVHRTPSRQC
Sequence of Gonadotropin-releasing hormone receptor (Homo sapiens) (P30968 whole entry, looked up): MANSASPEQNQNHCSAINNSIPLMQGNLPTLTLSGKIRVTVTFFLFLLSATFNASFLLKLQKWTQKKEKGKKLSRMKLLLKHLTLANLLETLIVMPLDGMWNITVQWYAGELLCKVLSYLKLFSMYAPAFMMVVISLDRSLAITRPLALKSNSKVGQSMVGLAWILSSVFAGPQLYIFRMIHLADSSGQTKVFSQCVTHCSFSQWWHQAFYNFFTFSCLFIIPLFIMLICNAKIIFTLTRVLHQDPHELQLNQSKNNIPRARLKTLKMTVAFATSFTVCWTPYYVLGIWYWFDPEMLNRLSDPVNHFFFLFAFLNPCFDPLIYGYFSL
Sequence of KiSS-1 receptor (Homo sapiens) (Q969F8 whole entry, looked up): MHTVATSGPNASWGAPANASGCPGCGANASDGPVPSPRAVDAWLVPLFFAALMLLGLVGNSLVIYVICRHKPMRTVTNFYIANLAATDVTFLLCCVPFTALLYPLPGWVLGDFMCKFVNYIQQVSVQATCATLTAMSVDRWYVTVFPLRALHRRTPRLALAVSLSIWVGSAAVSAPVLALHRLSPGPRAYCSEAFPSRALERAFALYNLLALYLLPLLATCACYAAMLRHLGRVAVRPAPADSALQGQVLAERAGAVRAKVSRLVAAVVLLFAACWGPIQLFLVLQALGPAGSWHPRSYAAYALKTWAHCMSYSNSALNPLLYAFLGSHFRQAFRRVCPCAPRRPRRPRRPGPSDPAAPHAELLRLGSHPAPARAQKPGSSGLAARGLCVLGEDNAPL
Sequence of D(2) dopamine receptor (Homo sapiens) (P14416 whole entry, looked up): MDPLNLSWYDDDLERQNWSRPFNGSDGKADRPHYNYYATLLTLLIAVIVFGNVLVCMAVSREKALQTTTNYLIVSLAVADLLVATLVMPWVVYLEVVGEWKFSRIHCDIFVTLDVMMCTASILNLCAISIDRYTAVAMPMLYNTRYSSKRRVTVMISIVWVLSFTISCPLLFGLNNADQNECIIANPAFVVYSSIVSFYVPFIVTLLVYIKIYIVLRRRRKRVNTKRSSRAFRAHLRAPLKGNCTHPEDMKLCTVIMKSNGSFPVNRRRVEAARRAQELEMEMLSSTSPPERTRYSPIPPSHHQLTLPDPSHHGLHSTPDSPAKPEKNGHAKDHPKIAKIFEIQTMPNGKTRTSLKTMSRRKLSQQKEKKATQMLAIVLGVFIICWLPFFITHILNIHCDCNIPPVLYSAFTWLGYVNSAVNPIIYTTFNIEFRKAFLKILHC

CC1=NN(c2cc(S(=O)(=O)O)ccc2Cl)C(=O)C1N=Nc1ccccc1 (centres undefined)
inactive: Potency [1] | Potency [2] | Potency [3] | Potency [4] | Potency [5] | Potency [6] | Potency [7] | Potency [8] | Potency [9] | Potency [10] | Potency [11] | Potency [12] | Potency [13] | Potency [14] | Potency [15] | Potency [16] | Potency [17] | Potency [18]

Cc1cc2nc3c(=O)[nH]c(=O)nc-3n(C[C@H](O)[C@H](O)[C@H](O)CO)c2cc1C
active: Potency [1] 17.2 µM and 11.4 µM and 8.27 µM | Potency [2] 24.3 µM and 22.8 µM | Potency [3] 38.5 µM and 32.2 µM and 9.28 µM | Potency [12] 24.3 µM and 20.3 µM and 11.7 µM
inactive: activation [4] -6.49% [at 13.5 µM] | activation [5] -5.55% [at 13.6 µM] | Potency [6] | Potency [7] | Potency [8] | Potency [9] | Potency [19] | Potency [11] | activation [16] 1.44% [at 19 µM]

Cc1ccc(O)c(N)c1
inactive: Potency [1] | Potency [2] | Potency [3] | Potency [4] | Potency [5] | Potency [6] | Potency [7] | Potency [8] | Potency [9] | Potency [19] | Potency [10] | Potency [11] | Potency [12] | Potency [13] | Potency [14] | Potency [15] | Potency [16] | Potency [17] | Potency [18]

O=[N+]([O-])c1ccc(O)cc1
inactive: Potency [1] | Potency [2] | Potency [3] | Potency [4] | Potency [5] | Potency [6] | Potency [7] | Potency [8] | Potency [9] | Potency [19] | Potency [10] | Potency [11] | Potency [12] | Potency [13] | Potency [14] | Potency [15] | Potency [16] | Potency [17]

C=Cc1ccc(S(=O)(=O)O)cc1
inactive: Potency [1] | Potency [2] | Potency [3] | Potency [4] | Potency [5] | Potency [6] | Potency [7] | Potency [8] | Potency [9] | Potency [19] | Potency [10] | Potency [11] | Potency [12] | Potency [13] | Potency [15] | Potency [17] | Potency [18]

COC(=O)[C@]1(C)CCC[C@@]2(C)[C@H]1CC=C1C=C(C(C)C)CC[C@@H]12
inactive: Potency [20] | Potency [3] | Potency [4] | Potency [5] | Potency [7] | Potency [19] | Potency [11] | Potency [12] | Potency [13] | Potency [15] | Potency [16] | Potency [17] | Potency [18]

Cc1cc(Nc2ccc(O)cc2)ccc1N
inactive: Potency [1] | Potency [2] | Potency [3] | Potency [4] | Potency [5] | Potency [6] | Potency [7] | Potency [8] | Potency [9] | Potency [10] | Potency [11] | Potency [12] | Potency [13] | Potency [14]

COc1ccc(-c2ccc3cc(C(=O)O)ccc3c2)cc1C12CC3CC(CC(C3)C1)C2
inactive: Potency [1] | Potency [2] | Potency [3] | Potency [4] | Potency [5] | Potency [6] | Potency [7] | Potency [8] | Potency [9] | Potency [19] | Potency [11] | Potency [12] | Potency [13] | Potency [14] | Potency [15] | Potency [17] | Potency [18]

Nc1ccc([N+](=O)[O-])c(N)c1
inactive: Potency [1] | Potency [2] | Potency [3] | Potency [4] | Potency [5] | Potency [6] | Potency [7] | Potency [8] | Potency [9] | Potency [19] | Potency [10] | Potency [11] | Potency [12] | Potency [13] | Potency [14] | Potency [15] | Potency [17] | Potency [18]

Cc1cccc(C)c1NC(=O)CN1CCN(CCCC(c2ccc(F)cc2)c2ccc(F)cc2)CC1
active: Potency [19] 8.18 µM
inactive: Potency [1] | Potency [2] | Potency [3] | Potency [4] | Potency [5] | Potency [6] | Potency [7] | Potency [8] | Potency [9] | Potency [10] | Potency [11] | Potency [12] | Potency [13] | Potency [15] | Potency [16] | Potency [17]

Oc1cc2c(cc1O)[C@H]1c3ccc(O)c(O)c3OC[C@@]1(O)C2
inactive: Potency [1] | Potency [2] | Potency [3] | Potency [4] | Potency [5] | Potency [6] | Potency [7] | Potency [8] | Potency [9] | Potency [19] | Potency [10] | Potency [11] | Potency [12] | Potency [13]

CC(CN)CC(C)(C)CCN (centres undefined)
active: Potency [11] 10.8 µM
inactive: Potency [1] | Potency [2] | Potency [3] | Potency [4] | Potency [5] | Potency [6] | Potency [7] | Potency [8] | Potency [9] | Potency [19] | Potency [13] | Potency [14] | Potency [15] | Potency [17] | Potency [18]
